Data taken from the supplement of paper PMC6555819.

These sequences were tested on VDR:RXRa (NR concentration 270 nM, RXRa partner concentration 90 nM) (assay: PBM binding z-score (relative to random genomic background probes); higher = stronger binding; sequences stand for … in GC…GCGATTGACAGCGTAGAATGAAGG).
Method: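 Protein-binding microarray (Agilent 4x180K custom design, double-stranded 60-nt probes: 5' GC cap, 34-nt variable region, 24-nt constant primer region; full probe sequence given). Purified or IVT nuclear receptor:RXRα heterodimers (3:1 NR:RXRα, mostly 270:90 nM) or homodimers were incubated for 1 h in PBS with 2% milk and no ligand, then detected with Alexa488 antibodies. Fluorescence from o1-orientation probes (~5 replicates averaged) was converted to z-scores against 500 random hg19 background probes. Variable regions are seed direct-repeat (DR0–DR5) sites, all their single-nucleotide variants and half-site ablations.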
In the case of AGAATGAGGTTAAGATCAGGGATACAGAATACAT, the PBM binding z-score is reported as 1.47.
In the case of ATATGTAGGTTAAGGGTCATTCATGTTGGTTCGC, the PBM binding z-score is reported as 5.08.
Sequence TCATATAGGTAAACGGGTGAAAGTCCGTAAGTTA has a PBM binding z-score of 1.16.
In the case of CATACAGGGTCAGCTAGGCCAGATTAGGGACGGC, the PBM binding z-score is reported as 3.94.
ATCGAAAGCTCGAGGTGAGTATAGAGAAAGGGAA showed a PBM binding z-score of -0.459.
In the case of CAAATTAGGTCACCGGAAGGTCAAAGTCCGCATG, the PBM binding z-score is reported as 5.86.
ATACCAAGGTGATCGTGAGGCCGTTGATACTAAC showed a PBM binding z-score of 0.401.
ACAGACAGGTGATGAAGGTAACTAAGGCTATCAT gave a PBM binding z-score of 0.295.
With AGTCAAAGTTCAGGACGAGGGAACGTAAAGCACG the PBM binding z-score was 2.05.
TTACCAAGGTGAAAGGTCGTTTATGCACGCCTTG gave a PBM binding z-score of 3.32.
For CATCAAAGTTCAAGGTAACGTAACAGAAAGCAGC, the PBM binding z-score was 4.01.
In the case of CGTCCCAGGTCAGCAGGTCAGTGAAAGCGACGTG, the PBM binding z-score is reported as 2.54.
Sequence TCGAGTAGGTTAGGGGCATTCACAATGGCGTCGA has a PBM binding z-score of 0.522.
In the case of CGTCCAAGGTCAGAGAGGCCAGTGAATGCCGAGT, the PBM binding z-score is reported as 5.4.
With TCATATAGGTAAAAGGCGAAAGTCGGTGTGGTAA the PBM binding z-score was 0.679.
Work on TCTTGTAGATCAAGCAGGGTAAGAAAGCCTGAGT yielded a PBM binding z-score of 0.33.
CTTTACGGGTCACGAGGTTATAGCACGACGAGCG was tested, and the PBM binding z-score was 5.31.
With GCTAGCAGGCCATTTAGGTCACTCAATGACGGGC the PBM binding z-score was 0.996.
For TAAATGAGGTTATAAGATCAGGGAACGTTGCAAA, the PBM binding z-score was 1.1.
Work on GGAACGAGGGCATTCGAGTTGATACCATGGCGAT yielded a PBM binding z-score of 3.67.
ATCGAAAGGTCGCCGAGGTGAGTATACACCGTTT gave a PBM binding z-score of 5.39.
With CGAACGAGGGCATAAGTTGATAGCAAATGCCGAT the PBM binding z-score was 0.652.
In the case of CCTTACGGGTCAAGGCTATAGCACGGGTGGTACG, the PBM binding z-score is reported as 2.77.
CTCGAAAGGTCGCTTGAGGTGAGTATACGGATAA gave a PBM binding z-score of 3.4.
For GCATATAGGTAATACACGGTGAAAGTCCGATTGT, the PBM binding z-score was -0.0227.
For AGAATGAGGGCACGCTGAGTTGATAGCAGAGTAG, the PBM binding z-score was 2.35.
ACAGACAGGTGATGAAGGTAATTCAGGCTATCAT was tested, and the PBM binding z-score was 0.0212.
CGTCCAAGGTCAAGGTCAGTGAGAGAGACTCGAA gave a PBM binding z-score of 4.84.
For CGAACTAGGTCATTGACAGGACAGTAAATAGTAA, the PBM binding z-score was 2.34.
With AATACAGGGTCACTAGGCCAAAGTAGGTACGAAT the PBM binding z-score was 4.27.
AGAATGAGGTTATTAAGATCAGGGAGTTGCGGTC was tested, and the PBM binding z-score was 2.3.
In the case of GCGACTGGGGCATAAGCAGGTTACCATAACTTAA, the PBM binding z-score is reported as -0.0344.
In the case of CAAACTAGGTCAAGAGGACAAAGTCCGCTTCCCG, the PBM binding z-score is reported as 1.98.
With GCAGACAGGTGAAACGCAGGTAACTGAGGGTGGC the PBM binding z-score was -0.361.
TCTTGTAGATCAATACAGGTTAAGAAAGTGCGCT was tested, and the PBM binding z-score was 1.26.
TCGAGTAGGTTAGTCGGGTCATTCAGCCAACATA gave a PBM binding z-score of 4.88.
Work on CATCCAAGGTCATAGGAGGTCAGTGAAGACAGAT yielded a PBM binding z-score of 6.74.
For TATACAGGGTCAAAGGCGAGAGTACGAATGTCGA, the PBM binding z-score was 4.59.
In the case of ATCGAAAGGTCGTGAGGTGAGTATTCAGAAAGGC, the PBM binding z-score is reported as 3.7.
Work on TTGCCAAGGTGAGCTGAGGTCGTTGATCCAACTC yielded a PBM binding z-score of 3.93.
